We go through five compounds from PubChem BioAssay.

SMILES strings stand for the structures. The source made the active and inactive calls.

For test [1], the system named is Plasmodium falciparum Sir2 (PF13_0152, Sir2A). Nature of the test: pfSir2 binders on small-molecule microarrays, primary screen, biochemical, small-molecule microarray, 635 nm fluorescence (AID 1098).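 Also: score merges spot fluorescence intensity with its signal-to-noise ratio.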 As to conditions: small-molecule microarray binding, fluorescence 635 nm; higher = more signal.
A short description of test [2]: small-molecule microarray binders of probe aDKK1, primary screen, biochemical, biotinylated probe, 635/667 nm fluorescence (AID 1099).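 Also: score merges 667nm spot fluorescence with signal to noise across triplicate slides.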 As to conditions: higher = more signal.
A short description of test [3]: small-molecule microarray binders of probe aCHRDL2, primary screen, biochemical, biotinylated probe, 635/667 nm fluorescence (AID 1100). The note with it: higher = more signal.
Test [4] in a line: splicing luciferase reporter signal modulators, primary screen, spliceosome inhibition project, cell-based, HEK293, splice +/- reporter (AID 1101).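 Also: HEK293 cells carrying a splicing-competent luciferase reporter gene; test concentration not given here.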 As to conditions: luminescence, 24 h, higher = more signal, called active from +8 up or from −8 down.
Test [5] concerns the target Fibroblast growth factor 10 (Homo sapiens) (UniProt O15520). Nature of the test: FGF10 binders on small-molecule microarrays, primary screen, biochemical, small-molecule microarray, 635 nm fluorescence (AID 1102). As to conditions: FGF10 binding, fluorescence 635 nm, higher = more signal.
In test [6] the test system is glycogen synthase kinase-3 (GSK3A per assay name; protocol says GSK3B). Nature of the test: GSK3 binders on small-molecule microarrays, primary screen, biochemical, small-molecule microarray, 635 nm fluorescence, GSK3A (AID 1103). Also: the record names both GSK3A and GSK3B. As to conditions: small-molecule microarray binding, fluorescence 635 nm; higher = more signal.
The target of test [7] is Epidermal growth factor receptor (Homo sapiens) (UniProt P00533). Nature of the test: EGFR binders on small-molecule microarrays, primary screen, biochemical, small-molecule microarray, 635 nm fluorescence (AID 1104).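 Also: score merges 667 nm emission intensity with spot signal to noise over triplicate slides.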 The note with it: EGFR binding, higher = more signal.
Epidermal growth factor receptor (Homo sapiens), sequence (P00533 whole entry, looked up): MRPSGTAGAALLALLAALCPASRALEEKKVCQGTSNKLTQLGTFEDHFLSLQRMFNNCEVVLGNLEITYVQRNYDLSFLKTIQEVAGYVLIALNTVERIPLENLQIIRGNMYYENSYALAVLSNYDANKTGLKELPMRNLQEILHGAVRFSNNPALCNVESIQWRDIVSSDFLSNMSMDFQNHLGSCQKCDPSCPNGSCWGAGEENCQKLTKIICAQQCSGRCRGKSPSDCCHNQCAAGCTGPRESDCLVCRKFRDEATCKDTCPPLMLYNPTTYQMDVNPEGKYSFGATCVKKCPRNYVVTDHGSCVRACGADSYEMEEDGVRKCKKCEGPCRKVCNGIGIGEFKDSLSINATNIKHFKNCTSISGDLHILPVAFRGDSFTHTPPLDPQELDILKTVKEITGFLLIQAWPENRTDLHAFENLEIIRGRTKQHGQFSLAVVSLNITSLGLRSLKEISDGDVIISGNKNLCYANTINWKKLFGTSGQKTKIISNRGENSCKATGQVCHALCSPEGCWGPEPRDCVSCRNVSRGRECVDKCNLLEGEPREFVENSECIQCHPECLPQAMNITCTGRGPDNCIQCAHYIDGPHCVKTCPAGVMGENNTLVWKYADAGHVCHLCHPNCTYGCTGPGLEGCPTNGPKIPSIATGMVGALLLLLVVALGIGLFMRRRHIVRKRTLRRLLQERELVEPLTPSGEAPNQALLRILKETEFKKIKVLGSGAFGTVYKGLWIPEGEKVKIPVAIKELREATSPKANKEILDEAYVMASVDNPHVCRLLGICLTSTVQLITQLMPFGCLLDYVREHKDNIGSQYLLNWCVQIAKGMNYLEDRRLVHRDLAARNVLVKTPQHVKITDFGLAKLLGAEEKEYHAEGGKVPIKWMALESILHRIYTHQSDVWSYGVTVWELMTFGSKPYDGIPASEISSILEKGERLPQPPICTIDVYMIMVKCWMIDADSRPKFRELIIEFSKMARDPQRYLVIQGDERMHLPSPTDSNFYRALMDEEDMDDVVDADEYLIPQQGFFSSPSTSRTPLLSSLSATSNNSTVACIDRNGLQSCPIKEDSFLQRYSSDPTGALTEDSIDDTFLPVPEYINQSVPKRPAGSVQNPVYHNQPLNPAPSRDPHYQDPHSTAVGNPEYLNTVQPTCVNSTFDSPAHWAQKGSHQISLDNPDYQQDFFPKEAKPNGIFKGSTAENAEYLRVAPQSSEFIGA
Test [8] has as its target Follistatin-related protein 3 (Homo sapiens) (UniProt O95633). Description: FSTL3 binders on small-molecule microarrays, primary screen, biochemical, small-molecule microarray, 635 nm fluorescence (AID 1105).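 Also: score merges emission near 667 nm and signal to noise per printed spot across three slides.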 As to conditions: FSTL3 binding, higher = more signal.
For test [9], the target named is Dickkopf-related protein 1 (Homo sapiens) (UniProt O94907). Description: DKK1 binders on small-molecule microarrays, primary screen, biochemical, small-molecule microarray, 635 nm fluorescence scan (AID 1106).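 Also: score merges emission near 667 nm with signal to noise over three replicate slides.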 The note with it: DKK1 binding, higher = more signal.
Dickkopf-related protein 1 (Homo sapiens), sequence (O94907 whole entry, looked up): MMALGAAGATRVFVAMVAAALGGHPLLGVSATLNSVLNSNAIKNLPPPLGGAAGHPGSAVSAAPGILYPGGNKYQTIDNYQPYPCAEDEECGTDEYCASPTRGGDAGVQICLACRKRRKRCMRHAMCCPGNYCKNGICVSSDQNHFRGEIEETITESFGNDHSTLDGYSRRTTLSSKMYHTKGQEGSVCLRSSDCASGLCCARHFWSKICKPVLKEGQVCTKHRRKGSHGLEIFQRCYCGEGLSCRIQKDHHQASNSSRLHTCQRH
Test [10] deals with Inhibin beta A chain (activin A). Description: INHBA (activin A) binders on microarrays, primary screen, biochemical, small-molecule microarray, 635 nm fluorescence scan (AID 1107).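 Also: mouse activin A protein probed at 4.33 µg/mL on printed slides; score merges bound-protein fluorescence near 667 nm with spot signal-to-noise.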 As to conditions: small-molecule microarray binding, higher = more signal.
The test system of test [11] is Human papillomavirus type 1a protein E7 (residues 44-93). Description: HPV1a E7 fragment binders on microarrays, primary screen, biochemical, small-molecule microarray, residues 44-93, 635 nm fluorescence (AID 1108).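 Also: E7 fragment applied at 1 µg/mL in TBST for 1 h at 4 C; score combines spot fluorescence with its signal to noise ratio.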 As to conditions: small-molecule microarray binding, fluorescence 635 nm; higher = more signal.
A short description of test [12]: modulators of HCV replicon luciferase signal, primary screen, HCV replication inhibitor project, Huh7 cells, luciferase reporter (AID 1109).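 Also: huh7 hepatoma cells harbouring a luciferase neomycin HCV replicon reporter; luciferase luminescence as measure of HCV replicon replication; test concentration not given here.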 As to conditions: 48 h, higher = more signal.
The target in test [13] is Left-right determination factor 2 (Homo sapiens) (UniProt O00292). Nature of the test: LEFTY2 binders on small-molecule microarrays, primary screen, biochemical, small-molecule microarray, 635 nm fluorescence scan (AID 1110). The note with it: LEFTY2 binding, higher = more signal.
Left-right determination factor 2 (Homo sapiens), sequence (O00292 whole entry, looked up): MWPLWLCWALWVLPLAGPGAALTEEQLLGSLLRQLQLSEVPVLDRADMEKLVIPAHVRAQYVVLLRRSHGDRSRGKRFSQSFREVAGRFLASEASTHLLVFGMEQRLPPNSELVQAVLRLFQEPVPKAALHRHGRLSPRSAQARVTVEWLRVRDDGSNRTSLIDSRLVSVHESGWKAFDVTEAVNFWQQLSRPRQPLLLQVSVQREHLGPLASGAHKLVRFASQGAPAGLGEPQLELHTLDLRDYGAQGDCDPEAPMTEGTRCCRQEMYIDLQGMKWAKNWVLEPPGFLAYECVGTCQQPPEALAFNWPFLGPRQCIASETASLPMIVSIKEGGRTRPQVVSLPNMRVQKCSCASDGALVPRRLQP
For test [14], the target named is Calmodulin-1 (Homo sapiens) (UniProt P0DP23). Description: CALM1 binders on microarrays, EGTA buffer, profiling panel, biochemical, small-molecule microarray, Cy5-labelled CALM1 (AID 1111).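 Also: labelled calmodulin applied in Tris saline Tween buffer holding calcium plus EGTA and DTT.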 As to conditions: Cy5-CALM1 binding fluorescence, higher = more signal.
For test [15] the target is unchanged. Description: calcium-bound CALM1 binders on microarrays, profiling panel, artefact control for SMM control-protein annotation, biochemical, small-molecule microarray, Cy5-labelled CALM1, plus calcium (AID 1112).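 Also: score merges spot fluorescence with signal to noise from triplicate slides.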 As to conditions: Cy5-CALM1 binding fluorescence, higher = more signal.
Test [16] in a line: small-molecule microarray binders of probe aWnt5a, primary screen, biochemical, biotinylated probe, 635/667 nm fluorescence (AID 1113).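 Also: score merges 667 nm fluorescence intensity with signal-to-noise per printed feature.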 The note with it: higher = more signal.
The nature of test [17]: small-molecule microarray binders of probe aShh, primary screen, biochemical, biotinylated probe, 635/667 nm fluorescence (AID 1114).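 Also: probe is biotin-labelled aShh protein from a stem cell growth factor screen; measures binding of labelled protein to compounds printed on the slide; score merges feature fluorescence at 667 nm with signal-to-noise.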 The note with it: higher = more signal.
Test [18] is described as follows: small-molecule microarray binders of probe aNog, primary screen, biochemical, biotinylated probe, 635/667 nm fluorescence (AID 1115).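 Also: probe is biotinylated aNog protein used at 0.15 µg/mL for 1 h at 4 C; z-score combines 667 nm fluorescence of each spot with its signal to noise.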 The note with it: higher = more signal.
Test [19] concerns the target Torsin-1A-interacting protein 1 (Homo sapiens) (UniProt Q5JTV8). Nature of the test: LAP1 binders from COS7 cell lysate, primary screen, small-molecule microarray, 635/667 nm fluorescence (AID 1116). The note with it: COS7-hLAP1 lysate binding, 635 nm fluorescence, higher = more signal.
Test [20] has as its target Alpha-bungarotoxin (Bungarus multicinctus) (UniProt P60615). Nature of the test: alpha-bungarotoxin binders on microarray, profiling panel, artefact control for SMM control protein annotation, biochemical, small-molecule microarray, Alexa647 label, 635/667 nm fluorescence (AID 1117). The note with it: alpha-BTX-A647 binding fluorescence, higher = more signal.

Alpha-bungarotoxin (Bungarus multicinctus), sequence (P60615 whole entry, looked up): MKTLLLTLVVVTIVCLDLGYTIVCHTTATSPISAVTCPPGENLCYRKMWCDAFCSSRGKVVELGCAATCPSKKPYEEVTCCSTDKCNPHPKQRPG
Fibroblast growth factor 10 (Homo sapiens), sequence (O15520 whole entry, looked up): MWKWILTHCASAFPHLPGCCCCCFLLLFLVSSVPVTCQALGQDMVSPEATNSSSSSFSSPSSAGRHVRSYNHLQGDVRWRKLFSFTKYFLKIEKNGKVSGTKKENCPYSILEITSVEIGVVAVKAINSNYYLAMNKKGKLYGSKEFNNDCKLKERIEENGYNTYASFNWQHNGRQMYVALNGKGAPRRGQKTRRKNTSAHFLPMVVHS
Follistatin-related protein 3 (Homo sapiens), sequence (O95633 whole entry, looked up): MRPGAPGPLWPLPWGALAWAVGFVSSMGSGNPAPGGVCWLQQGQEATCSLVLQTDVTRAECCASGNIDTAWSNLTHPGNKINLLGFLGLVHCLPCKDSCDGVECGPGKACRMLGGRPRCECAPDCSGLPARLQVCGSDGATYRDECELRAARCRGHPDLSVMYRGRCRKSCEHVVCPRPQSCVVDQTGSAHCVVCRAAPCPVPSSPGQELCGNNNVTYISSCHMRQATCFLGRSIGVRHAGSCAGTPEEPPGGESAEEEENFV
Torsin-1A-interacting protein 1 (Homo sapiens), sequence (Q5JTV8 whole entry, looked up): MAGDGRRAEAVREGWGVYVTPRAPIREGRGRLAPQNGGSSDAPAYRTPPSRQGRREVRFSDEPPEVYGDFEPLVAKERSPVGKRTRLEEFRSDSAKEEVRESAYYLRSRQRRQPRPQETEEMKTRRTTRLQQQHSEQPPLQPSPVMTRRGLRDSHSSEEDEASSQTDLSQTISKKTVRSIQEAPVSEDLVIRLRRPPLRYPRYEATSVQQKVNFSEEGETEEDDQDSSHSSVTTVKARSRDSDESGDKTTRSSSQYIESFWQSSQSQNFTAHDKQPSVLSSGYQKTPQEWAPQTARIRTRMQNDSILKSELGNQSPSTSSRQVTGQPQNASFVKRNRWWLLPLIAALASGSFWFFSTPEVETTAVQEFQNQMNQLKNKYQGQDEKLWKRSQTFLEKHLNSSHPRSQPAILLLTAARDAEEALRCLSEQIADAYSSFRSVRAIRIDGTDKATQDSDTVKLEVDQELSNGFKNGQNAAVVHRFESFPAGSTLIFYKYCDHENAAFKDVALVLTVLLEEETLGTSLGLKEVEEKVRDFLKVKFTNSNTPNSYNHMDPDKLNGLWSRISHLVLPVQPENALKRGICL

Consider `C=C(CCCC)/C(=C/C[C@H](OC(=O)c1ccncc1)c1ccccc1OCCO)c1cc(C(=O)OC)ccc1OC`, for which the composite z-score in [1] is 0.209; in test [2], -0.126; in [3], 0.023; in test [5] it was 0.864; in test [6], 0.325; in test [7], 0.0323. In addition, the composite z-score in [8] was 0.636; in test [9], 0.273; in test [10], 1.17; in test [11], 1.22; in test [13] it was -0.015; in test [14], -0.0646. For the same compound, the composite z-score in test [15] is -0.636; in [16], -0.0331; in test [17], 0.0684; in test [18] it was -0.305; in test [19], 0.869; in test [20], -0.056. Moreover, the z-score in [4] was -0.63 (inactive); in test [12], -2.89.

In the case of `Cc1ccc(S[C@]2(C(=O)NC3CC3)CC(=O)N(C(C)C)[C@@H]2c2ccc(CO)cc2I)cc1`, the composite z-score in test [1] was 1.37; in test [2], -0.299; in [3] it was 0.812; in test [5], 0.377; in test [6], -0.122; in test [7] it was -0.638. The composite z-score in [8] is 0.101; in [9], -1.37; in [10], 0.318; in test [11], 1.17; in [13], -0.792; in test [14], -0.462. For the same compound, the composite z-score in test [15] is -0.0946; in test [16], 0.191; in test [17], -0.372; in test [18], -0.519; in test [19], 1.74; in test [20] it was -0.0074. Further, the values for the z-score in test [4] and in test [12] were -1.89 (inactive) and -2.21, respectively.

For `CCCCCC1=C2CNC(CC(C)C)(C(=O)OC)C=C2C(C)C1=O` (stereo not given), the composite z-score in test [1] is 0.452; in [2], 0.72; in test [3], 0.952; in [5], 0.071; in [6], -0.361; in test [7], -0.73. Further, the composite z-score was -0.403 in test [8]; -0.756 in test [9]; 1.23 in [10]; 1.2 in test [11]; -0.869 in [13]; 1.64 in test [14]. Moreover, the composite z-score in test [15] was 1.22; in [16] it was -0.0165; in [17], 1.16; in test [18], 0.154; in test [19], 0.932; in [20] it was 0.195. Besides, the z-score in test [4] is 5.08 (inactive); in test [12], -0.897.

Regarding `COCCCNC(=O)[C@@]1(Sc2ccc(C)cc2)CC(=O)N(Cc2ccccc2C(F)(F)F)[C@@H]1c1ccc(CO)cc1I`, the composite z-score in test [1] is 0.284; in [2], 0.583; in test [3] it was 1.07; in test [5], -1.02; in test [6], -0.981; in test [7], -1.44. For the same compound, the composite z-score was -1.73 in [8]; -0.831 in test [9]; 1.02 in [10]; -0.779 in [11]; -1.47 in test [13]; -0.376 in test [14]. In addition, the composite z-score in test [15] was 1.04; in [16], -0.139; in [17] it was -0.0769; in [18] it was 0.595; in test [19], -0.181; in test [20], -1.2. The values for the z-score in test [4] and in test [12] were -0.411 (inactive) and -0.817, respectively.

For `O=C1NC(=O)C2C1C=CC(C(O)c1ccc(B(O)O)cc1)N2Nc1ccc(Cl)cc1Cl` (stereo not given), the composite z-score in test [1] is 0.46; in test [2], 0.704; in test [3] it was 0.326; in [5], 0.0671; in test [6] it was -0.0838; in test [7] it was -0.174. Moreover, the composite z-score in test [8] was 0.317; in [9] it was -0.414; in test [10] it was 0.948; in test [11], -0.181; in test [13] it was -0.401; in test [14], 0.524. Further, the composite z-score in test [15] is 0.0583; in test [16] it was -0.0721; in [17] it was -0.181; in test [18] it was 0.682; in test [19], 0.392; in test [20] it was 0.869. For the same compound, the z-score is 0.379 (inactive) in test [4] and -0.693 in [12].
